Sampled rows, rich in hits. Any-hit rate of the full collection: about 15%.
12-LOX inh: blocks human arachidonate 12S-lipoxygenase; P18054; purified 12hLO, xylenol orange hydroperoxide absorbance; Potency, µM (top dose mostly 108 µM), for inactives: top-dose activity change, negative = inhibition, actives largely listed as inhibitors; 1.1% of 580,000 active; AID 1671190
Target sequence (P18054 whole entry, looked up): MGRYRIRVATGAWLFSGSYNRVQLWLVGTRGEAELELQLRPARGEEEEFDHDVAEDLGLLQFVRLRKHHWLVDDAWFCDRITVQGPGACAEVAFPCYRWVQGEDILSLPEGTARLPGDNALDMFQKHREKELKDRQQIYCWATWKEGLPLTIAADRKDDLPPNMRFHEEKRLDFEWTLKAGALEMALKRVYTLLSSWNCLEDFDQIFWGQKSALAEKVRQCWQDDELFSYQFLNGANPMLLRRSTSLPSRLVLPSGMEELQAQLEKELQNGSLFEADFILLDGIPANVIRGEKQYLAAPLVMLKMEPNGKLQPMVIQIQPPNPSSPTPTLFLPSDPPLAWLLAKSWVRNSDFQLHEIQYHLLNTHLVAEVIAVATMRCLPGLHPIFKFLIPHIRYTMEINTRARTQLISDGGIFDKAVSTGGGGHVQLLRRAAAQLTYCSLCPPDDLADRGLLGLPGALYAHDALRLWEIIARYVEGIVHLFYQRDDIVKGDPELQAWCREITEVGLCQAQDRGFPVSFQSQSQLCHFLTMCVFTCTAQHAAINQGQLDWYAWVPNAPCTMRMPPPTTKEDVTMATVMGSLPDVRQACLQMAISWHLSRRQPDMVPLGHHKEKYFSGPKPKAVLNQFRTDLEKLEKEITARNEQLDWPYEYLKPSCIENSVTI
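Purified human 12hLO (150 nM final) in 25 mM Hepes, 0.01% Triton X-100, pH 7.0 was preincubated 15 min at room temperature with compound. Then 40 uM arachidonic acid was added, 30 min. Hydroperoxide was read by Fe-XO absorbance ratio 573/405 nm.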
DT40 TDP1 no CPT: qHTS for Inhibitors of human tyrosyl-DNA phosphodiesterase 1 (TDP1): qHTS in cells in absence of CPT. DT40 Tdp1-/- hTDP1 cells, no CPT, ATP luminescence, 48 h. Potency, µM (highest dose often 46.2 µM), without a hit: top-dose activity change, negative = growth inhibition, usual class: inhibitors. 15% of 420,000 active; further: nearly all actives have a fitted effect of over 55% in size
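Readout: luminescence from CellTiter-Glo after 30 min in the dark at RT. Cells: DT40 Tdp1-/- with stable hTDP1, 400/well. Exposure: compounds alone, ≥48 hr, 37 °C.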
VP16 counter: counter-screen for ROR gamma inhibitors: Gal4-VP16 reporter; Drosophila S2 Gal4-VP16 UAS-luciferase, luminescence, 20 h; Potency, µM (doses to about 53.6 µM), inactives show top-dose activity, negative = inhibition, most hits filed as inhibitors; 3.5% of 310,000 active; AID 2546;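 further: Gal4-VP16 expression switched on by copper sulfate through the metallothionein promoter; nearly all actives have a fitted effect of over 50% in size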
TDP1 cell CPT: growth inhibition of DT40 Tdp1-/-;hTDP1 cells with camptothecin (screen for TDP1 inhibitors); chicken DT40 Tdp1-/-;hTDP1 cells + 20 nM CPT, ATP luminescence, 48 h; Potency, µM (highest dose often 46.2 µM), without a hit: at the top dose activity change, negative = growth inhibition, most hits filed as inhibitors; 12% of 420,000 active; AID 686979; further: nearly all actives have a fitted effect of over 55% in size
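Cell growth measured by CellTiter-Glo luminescence after a minimum 48 h, 37 C compound exposure with 20 nM CPT in Tdp1-knockout DT40 cells stably expressing hTDP1, seeded 400/well; qHTS titration format.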
ELG1 DNA repair: inhibitors of ELG1-dependent DNA repair in HEK293T cells | HEK293T ELG1-luciferase reporter, luminescence, 16 h; DNA damage induced by 5-fluorouridine | Potency, µM (titrated, usually from 46.1 µM), without a hit: top-dose activity change, negative = inhibition, most hits filed as inhibitors | 2.3% of 330,000 active; further: nearly all actives have a fitted effect of over 55% in size
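Step one: seed 2,000 cells per well. Step two: pin-transfer compound or DMSO alongside 5-fluorouridine. Step three: incubate 16 hr, 37 °C, 5% CO2. Step four: add ONE-Glo, wait 30 min, read luminescence.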
RORg inh: ROR gamma (mouse) transcription inhibition. Drosophila S2 Gal4-RORgamma UAS-luciferase reporter, 20 h. 5.4% of 310,000 active. Potency, µM (titrated, usually from 53.6 µM), without a hit: top-dose activity change, negative = inhibition, most hits filed as inhibitors. P51450; further: nearly all actives have a fitted effect of over 60% in size
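Luciferase reporter read in Schneider cells carrying Gal4-RORγ (mouse) and UAS-Photinus luciferase; cells given compound 1 h before 700 uM copper sulfate induction, then incubated 20 h at ambient temperature.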
* = called active by the depositor; ? = inconclusive; . = no result given; [ ] = another dose, or the depositor's remark. The call rests on the fitted dose curve; in most records, active means well fitted curve in the direction sought with a large enough effect; inconclusive means small, poorly fitted or top-dose-only effect, or another doubt; inactive means no such curve, though single readings can be large; an effect the other way counts as inactive or inconclusive. On the % scale 0 is the no-effect control and ±100 the full control effect; potency means the concentration at half of the fitted maximal effect.

SMILES	12-LOX inh	DT40 TDP1 no CPT	VP16 counter	TDP1 cell CPT	ELG1 DNA repair	RORg inh
CCCCNC(=O)COC(=O)c1ccc(Cl)c(S(=O)(=O)N2CCCC2)c1	0.0%	-0.7%	-4.1%	-2.4%	?	8.1%
COc1ccc(C(O)c2nc(-c3cc(F)cc(F)c3)cs2)cc1 (centres undefined)	-29.3%	16.4µM*	.	16.4µM*	.	.
CC(C)c1ccc(S(=O)(=O)N2CCN(C(=O)CSc3nnnn3C3CCCC3)CC2)cc1	-20.1%	.	.	.	.	.
CC1=C(C(=O)OC2CCCC2)C(c2c(F)cccc2Cl)CC(=O)N1 (centres undefined)	6.2%	14.6µM*	.	?	.	.
CCCC(C)NC(=O)c1cccc2c(C)c(C)[nH]c12 (centres undefined)	1.5%	.	.	.	.	.
O=C(CSc1nnc(-c2ccco2)o1)N1c2ccccc2CCc2ccccc21	-17.3%	23.1µM*	2.8%	?	11.6µM*	0.7%
C/C=C/c1ccc(OCCCCN2CCN(CC)CC2)c(OC)c1	?	29.1µM*	1.4%	?	10.3%	5.7%
COc1ccc(CN(C(=O)c2snc(C(N)=O)c2N)C(C)C(=O)NCc2ccc(F)cc2)cc1 (centres undefined)	15.8%	?	-0.3%	-23.3%	-5.7%	8.5%
COc1ccc([C@H]2N[C@]3(CCCN(CC4CCCCC4)C3=O)[C@H]3C(=O)N(Cc4ccccc4)C(=O)[C@@H]23)cc1	?	20.6µM*	.	?	.	.
Cc1cc(NC(=O)CSc2nnnn2-c2ccc(C)c(C)c2)n(-c2ccccc2)n1	16.2%	.	.	.	.	.
Cc1cccc(OCC(=O)N2CCC(c3n[nH]c(=O)n3-c3ccccc3)CC2)c1	1.2%	.	.	.	.	.
CCn1c(/C=N/c2nc3ccccc3n2C)nc2ccccc21	11.3%	-12.2%	?	-3.3%	7.1%	12.6µM*
COc1cc(C(O)c2nc(-c3cc(F)cc(F)c3)cs2)ccc1F (centres undefined)	0.7%	14.6µM*	.	23.1µM*	.	.
COCC(=O)N1CCN(c2oc(-c3ccco3)nc2C#N)CC1	-27.3%	.	.	.	.	.
Cc1ccc(Oc2ccc(S(=O)(=O)N3CCOCC3)cc2C(N)=O)c(-n2nc3ccccc3n2)c1	0.0%	4.11µM*	-12.6%	3.66µM*	?	-10.7%
CCC(Oc1ccccc1Cl)C(=O)O (centres undefined)	-6.8%	.	.	.	.	.
CC(=O)C1=C(O)C(CSCc2ccccc2)N(C)C1=O (centres undefined)	10µM*	?	.	-20.9%	.	.
Cc1ccc(C)c(CN2C(=O)c3ccccc3S(=O)c3ccc(C(=O)N4CCN(c5ccccc5F)CC4)cc32)c1 (centres undefined)	?	1.84µM*	.	5.8µM*	.	.
COC1CCC12CCN(C(=O)c1ccnn1C)CC2 (centres undefined)	0.1%	.	.	.	.	.
CCOc1ccc(NC(=O)c2c(NCc3cccs3)sc3c2CCC(C)C3)cc1 (centres undefined)	-0.1%	?	.	?	.	.
CN(C)C(=O)c1ccc(-c2nccc(NCc3cccs3)n2)cc1	?	-7.8%	?	-11.9%	.	6.2%
O=C(NNS(=O)(=O)c1ccccc1)c1cnn(-c2ccccc2)c1-n1cccc1	0.0%	11.6µM*	10.7%	8.2µM*	-8.0%	2.3%
C[C@]1(CO)[C@H]2Cc3sc(NC(=O)c4ccco4)nc3[C@@H](CC(=O)O)[C@]2(C)CC[C@H]1O	14.3%[176 µM]	.	.	.	.	.
